Where “and” joins values, the source holds several entries; their conditions need not be identical. Equal values may be shown once. Results filed as inconclusive are left out. Where a structure was tested more than once in an assay, its records may differ in their call. Calls of active or inactive are those of the source. How the source made its calls: active means hit-call score of the fitted dose curve at least 0.9, where 1 is the maximum; inconclusive means response in the unintended direction; inactive means score below 0.9.
Experiments:
[1] = TOX21_p53_BLA_p2_viability: Viability Assessment in the Tox21 HCT-116 p53 Agonism Beta-lactamase Assay, Phase 2 (AID 2283591);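 further: compound exposure lasted 16 h at 37 °C; actives lower the ATP signal meaning cytotoxicity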
Summary of the method: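 HCT116 p53-bla cells, 4000/well, dosed after 5 h plating (217-fold dilution of DMSO stocks) and incubated 16 h at 37C. Viability taken as cellular ATP by CellTiter-Glo luminescence after 30 min RT; signal loss marks cytotoxicity.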

[2] = target: Cellular tumor antigen p53 (Homo sapiens) (UniProt P04637); experiment: TOX21_p53_BLA_p2_ratio: Tox21 HCT-116 p53 Agonism Beta-lactamase Assay, Ratio, Phase 2 (AID 2283592)
Sequence of Cellular tumor antigen p53 (Homo sapiens) (P04637 whole entry, looked up): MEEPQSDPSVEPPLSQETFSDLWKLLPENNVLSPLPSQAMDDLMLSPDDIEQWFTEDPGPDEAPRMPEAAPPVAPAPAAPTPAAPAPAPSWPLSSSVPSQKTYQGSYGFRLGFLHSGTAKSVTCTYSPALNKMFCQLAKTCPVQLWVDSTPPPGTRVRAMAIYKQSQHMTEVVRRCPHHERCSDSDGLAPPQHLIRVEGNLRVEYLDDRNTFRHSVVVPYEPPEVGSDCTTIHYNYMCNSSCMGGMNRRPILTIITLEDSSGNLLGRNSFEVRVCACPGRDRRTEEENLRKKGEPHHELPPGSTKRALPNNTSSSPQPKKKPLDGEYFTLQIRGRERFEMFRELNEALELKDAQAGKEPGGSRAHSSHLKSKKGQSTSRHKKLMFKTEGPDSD
Summary of the method: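 Human colon HCT116 cells with an inducible p53 beta-lactamase reporter are exposed to test chemicals for 16 h at 37C. Reporter induction is read as the 460/530 nm emission ratio after CCF4-AM loading, normalized to DMSO.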

[3] = TOX21_p53_BLA_p3_viability: Viability Assessment in the Tox21 HCT-116 p53 Agonism Beta-lactamase Assay, Phase 3 (AID 2283593);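 further: cells exposed to compound for 16 h before reading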
Summary of the method: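 HCT116 cells, 4000/well, dosed 5 h after plating by pin transfer (217-fold dilution from DMSO stock) and incubated 16 h at 37C, 5% CO2. Viability read as ATP luminescence with CellTiter-Glo after 30 min at room temperature.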

[4] = target: Cellular tumor antigen p53 (Homo sapiens) (UniProt P04637); experiment: TOX21_p53_BLA_p3_ratio: Tox21 HCT-116 p53 Agonism Beta-lactamase Assay, Ratio, Phase 3 (AID 2283596)
Summary of the method: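 HCT116 p53-bla cells (4000/well) given compound in DMSO (217-fold dilution) after 5 h, incubated 16 h at 37C. CCF4-AM substrate 2 h at room temperature; 460/530 nm emission ratio, gain fitted against DMSO.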

[5] = target: Cellular tumor antigen p53 (Homo sapiens) (UniProt P04637); experiment: TOX21_p53_BLA_p5_ratio: Tox21 HCT-116 p53 Agonism Beta-lactamase Assay, Ratio, Phase 5 (AID 2283599)
Summary of the method: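 HCT-116 p53-bla cells (4000/well) plated 5 h, dosed with compound (217-fold DMSO dilution) for 16 h at 37 C; CCF4-AM substrate 2 h at room temperature. Activity is the 460/530 nm emission ratio (405 nm excitation), fitted in gain-of-signal direction versus DMSO.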

[6] = TOX21_p53_BLA_p5_viability: Viability Assessment in the Tox21 HCT-116 p53 Agonism Beta-lactamase Assay, Phase 5 (AID 2283600)
Summary of the method: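 Seeded cells (4000/well) settle 5 h before compound addition. Plates then incubate 16 h at 37C, receive FRET substrate for 2 h, and finally CellTiter-Glo, with luminescence measured after a 30 min room-temperature incubation.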

[7] = target: Cellular tumor antigen p53 (Homo sapiens) (UniProt P04637); experiment: TOX21_p53_BLA_p4_ratio: Tox21 HCT-116 p53 Agonism Beta-lactamase Assay, Ratio, Phase 4 (AID 2283601)
Summary of the method: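 HCT-116 p53 beta-lactamase reporter cells (4000/well) preincubated 5 h, then compound (217-fold dilution of DMSO stock) for 16 h at 37C. CCF4-AM substrate added 2 h at room temperature; 460/530 nm emission ratio fitted upward versus DMSO.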

[8] = TOX21_p53_BLA_p4_viability: Viability Assessment in the Tox21 HCT-116 p53 Agonism Beta-lactamase Assay, Phase 4 (AID 2283597);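 further: hits lower the luminescence signal meaning cytotoxicity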
Summary of the method: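 Luminescent ATP readout (CellTiter-Glo, 30 min, room temperature) in the same wells as the p53 bla ratio. HCT116 cells were treated for 16 h at 37C with DMSO-dissolved compounds.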

[9] = Tanguay_ZF_120hpf_MORT_legacy: (Legacy) Oregon State University Tanguay Lab 120 Hour Post-fertilization zebrafish Assay for Mortality (AID 2283633);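 on AC50: fitted as increase in binary mortality versus DMSO negative control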
Summary of the method: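 Single dechorionated Tropical 5D embryos were held with test chemical (0.64% DMSO final) from 6 to 120 hpf at 28C under foil. Deaths at 24 or 120 hpf were recorded as binary calls, analysed for increase over DMSO controls.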

[10] = Tanguay_ZF_120hpf_YSE_legacy: (Legacy) Oregon State University Tanguay Lab 120 Hour Post-fertilization zebrafish Assay for Yolk Sac Edema (AID 2283634);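 on AC50: actives raise the incidence of yolk sac edema above the DMSO baseline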
Summary of the method: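 Single dechorionated embryos were held in sealed plates at 28C with test chemical (0.64% DMSO final) from 6 hpf until 120 hpf. Edema of the yolk sac was then recorded as a binary endpoint; non-mortality endpoints were skipped for dead embryos.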

Measured: AC50

COc1ccc(C=O)cc1OC
not listed: [8] | [9] | [10]
inactive: all other assays above

CCNc1nc(NC(C)(C)C)nc(SC)n1
not listed: [9] | [10]
inactive: all other assays above

CC(=O)[O][Hg][c]1ccccc1
active: [1] 2.74 µM and 2.65 µM and 3.55 µM | [2] 4.84 µM and 12.5 µM and 8.1 µM | [3] 254 nM and 422 nM and 682 nM | [4] 1.46 µM and 1.07 µM and 1.23 µM | [8] 3.63 µM and 4.05 µM and 3.54 µM | [5] 2.9 µM and 2.82 µM and 4.64 µM | [6] 1.5 µM and 1.56 µM and 2.25 µM | [7] 7.28 µM and 2.97 µM and 7.86 µM | [9] 0.179 µM
inactive: [10]

CCCCCCCCc1ccc(O)cc1
inactive: all assays above

O=C/C=C/c1ccccc1
not listed: [9] | [10]
inactive: all other assays above

CCOP(=S)(OCC)Oc1nc(Cl)c(Cl)cc1Cl
not listed: [6]
inactive: all other assays above

O=S(=O)(c1ccc(Cl)cc1)c1ccc(Cl)cc1
not listed: [9] | [10]
inactive: all other assays above

CC(Br)C(=O)O (centres undefined)
not listed: [9] | [10]
inactive: all other assays above

CCCCCCCCCCCCCCCC[n+]1ccccc1
inactive: [1] | [3] | [4] | [6]
active: [1] 48.8 µM and 69.6 µM | [3] 45.6 µM and 81 µM and 46.1 µM | [4] 36.1 µM and 53.2 µM | [8] 66.5 µM [middle of 4 runs] | [5] 71.7 µM [middle of 4 runs] | [6] 62.7 µM and 84.3 µM and 80.2 µM | [7] 67.7 µM [middle of 4 runs]

c1cc[c]([Hg][c]2ccccc2)cc1
inactive: [1] | [4] | [5]
active: [2] 15.2 µM | [8] 79.3 µM

C=CC#N
not listed: [9] | [10]
inactive: all other assays above

COP(=S)(OC)Oc1cc(Cl)c(Br)cc1Cl
inactive: [1] | [3] | [8] | [5]
active: [2] 70.1 µM | [4] 46.8 µM | [7] 79.6 µM

CC(C)(C)CC(C)(C)c1ccc(O)cc1
active: [1] 64.5 µM and 42.4 µM | [2] 74.7 µM and 35.4 µM | [3] 35 µM | [4] 41.9 µM | [8] 69 µM and 22.2 µM | [5] 61.9 µM and 38.6 µM | [6] 65.3 µM and 39.6 µM | [7] 79.4 µM
inactive: [3] | [4] | [7] | [9] | [10]

O=[N+]([O-])c1c(Cl)c(Cl)cc(Cl)c1Cl
not listed: [9] | [10]
inactive: all other assays above

COP(=S)(OC)Oc1ccc(Sc2ccc(OP(=S)(OC)OC)cc2)cc1
not listed: [9] | [10]
inactive: all other assays above

C(=NC1CCCCC1)=NC1CCCCC1
active: [3] 17.7 µM and 30.7 µM | [4] 16.2 µM
inactive: [1] | [2] | [4] | [5] | [6] | [7]

C[C@@H]1C[C@@H]([C@H](O)CC2CC(=O)NC(=O)C2)C(=O)[C@@H](C)C1
active: [2] 13.5 µM | [8] 1.92 µM | [9] 43.2 µM
inactive: [1] | [2] | [3] | [4] | [8] | [5] | [6] | [7] | [10]

C1CCC(NC2CCCCC2)CC1
not listed: [9] | [10]
inactive: all other assays above

Clc1ccc(COC(Cn2ccnc2)c2ccc(Cl)cc2Cl)cc1 (centres undefined)
active: [1] 64.8 µM and 73 µM and 33.7 µM | [2] 60.3 µM and 33.3 µM and 23.5 µM | [3] 72.9 µM and 73.5 µM and 23 µM | [4] 66.3 µM and 45.5 µM and 34.6 µM | [8] 70.5 µM and 61.1 µM and 37.6 µM | [5] 79.1 µM and 60.7 µM and 38.7 µM | [6] 85.2 µM and 75.6 µM and 36.2 µM | [7] 77.8 µM and 62 µM and 33.9 µM

NNC(=S)NN
not listed: [6] | [9] | [10]
inactive: all other assays above

Nc1cccc(Cl)c1
not listed: [9] | [10]
inactive: all other assays above

CCC(C)c1cccc(C(C)CC)c1O (centres undefined)
inactive: [1] | [2] | [3] | [8] | [5] | [7]

O=C1C2(Cl)C3(Cl)C4(Cl)C(Cl)(Cl)C5(Cl)C3(Cl)C1(Cl)C5(Cl)C24Cl (centres undefined)
active: [1] 73.9 µM and 73.7 µM | [2] 82.6 µM and 60.4 µM | [3] 80.6 µM and 78.5 µM | [4] 72.4 µM and 85.4 µM | [8] 68.4 µM and 66.4 µM | [5] 83.8 µM and 85 µM | [6] 82 µM and 83.7 µM | [7] 83.2 µM and 60.3 µM | [10] 72.1 µM
inactive: [9]

BrCCBr
inactive: [1] | [2] | [3] | [4] | [6] | [7]

CCCCOCCOC(C)=O
not listed: [6] | [9] | [10]
inactive: all other assays above

CC(=O)c1cc(C(C)(C)C)cc2c1CCC2(C)C
not listed: [8] | [9] | [10]
inactive: all other assays above

O=C(OC1CCCCC1)c1ccccc1C(=O)OC1CCCCC1
inactive: [1] | [2] | [3] | [8] | [5] | [6]

CCCCCCCCSC(=O)Oc1cc(Cl)nnc1-c1ccccc1
active: [3] 59.1 µM
not listed: [7] | [9] | [10]
inactive: all other assays above

Nc1ncc([N+](=O)[O-])s1
not listed: [8] | [9] | [10]
inactive: all other assays above

CCC(C)(C)c1ccc(O)c(C(C)(C)CC)c1
active: [1] 46.1 µM and 45.7 µM | [2] 72.7 µM and 66.4 µM | [3] 52.9 µM and 64 µM | [4] 79.3 µM and 85.5 µM | [8] 23 µM and 53.5 µM | [5] 22.9 µM and 70.8 µM | [6] 22.2 µM and 45.7 µM | [7] 54.3 µM
inactive: [9] | [10]

COP(=O)(OC)OC
not listed: [2] | [9] | [10]
inactive: all other assays above

O=C(CCl)CCl
active: [3] 19.3 µM and 22.3 µM
not listed: [2] | [9] | [10]
inactive: all other assays above

CCCCC(CC)CO[N+](=O)[O-] (centres undefined)
inactive: [1] | [2] | [4] | [7]

CNC(=O)O/N=C/C(C)(C)S(C)=O (centres undefined)
inactive: [1] | [2] | [4] | [5] | [7]

CC(C)c1cccc(C(C)C)c1O
inactive: [2] | [3] | [4] | [8] | [5] | [6]

Cc1cc(=O)[nH]o1
inactive: [1] | [5] | [6]

Nc1cccc2ccccc12
inactive: [1] | [4] | [8] | [5] | [7]

CCN1CCC2(CC1)COc1cc3c(cc12)N(C(=O)c1ccc(-c2ccc(-c4nnc(C)o4)cc2C)cc1)CC3
inactive: [4] | [5] | [9] | [10]
active: [1] 54.7 µM | [3] 67.5 µM | [8] 45.7 µM | [6] 64.2 µM | [7] 57.4 µM

Oc1cccc2cccnc12
inactive: [1] | [3] | [8] | [6] | [10]
active: [9] 27.2 µM

CC(C)c1ccc(CO)cc1
not listed: [1] | [9] | [10]
inactive: all other assays above

COc1cc(-c2ccc(N)c(OC)c2)ccc1N
active: [4] 63.6 µM | [5] 71.3 µM | [7] 64 µM | [10] 32.8 µM
inactive: [1] | [3] | [4] | [8] | [5] | [6] | [7] | [9] | [10]

CC(C)(c1ccccc1)c1ccc(O)c(C(C)(C)c2ccccc2)c1
active: [1] 11.4 µM and 20.3 µM | [3] 40.5 µM and 53.8 µM | [4] 80.6 µM and 83.7 µM | [8] 12.1 µM and 16.6 µM | [5] 73.6 µM and 51.9 µM | [6] 39.1 µM and 24.3 µM | [7] 37.5 µM and 29 µM
inactive: [9] | [10]

c1ccc(N=NNc2ccccc2)cc1
not listed: [2] | [9] | [10]
inactive: all other assays above

Nc1ccc(-c2ccc(N)c(Cl)c2)cc1Cl
active: [4] 15.7 µM and 18.6 µM | [5] 16.3 µM and 43.3 µM | [7] 33.6 µM
inactive: [1] | [3] | [4] | [8] | [5] | [6] | [7]

COP(=S)(OC)Oc1c(Cl)cc(C)cc1Cl
inactive: [1] | [4] | [8] | [5] | [7]

O=[N+]([O-])c1ccc(O)c([N+](=O)[O-])c1
inactive: [3] | [4] | [8] | [5] | [6] | [7] | [10]
active: [2] 69 µM and 63.7 µM | [4] 78.5 µM | [5] 79.2 µM | [9] 26.4 µM

Reference: PubChem BioAssay (EPA / NIEHS)
